In PubChem BioAssay (EPA / NIEHS):
Activity calls are given as the source filed them. Rule for the calls: active = hit-call score of the fitted dose curve at least 0.9, where 1 is the maximum; inactive = score below 0.9.

read-out: TIMP metallopeptidase inhibitor 2 (TIMP2), TIMP2 (gene 7077); experiment: BSK_KF3CT_TIMP2: BioMAP Diversity Plus: KF3CT Assay for TIMP metallopeptidase inhibitor 2 (TIMP2) Biomarker Activity (AID 2283071); details: primary human keratinocytes with fibroblasts; actives raise or lower the signal
Procedure: BSK_KF3CT is a cell-based, multiplexed-readout assay that uses keratinocytes and foreskin fibroblasts, a human skin primary cell co-culture, with measurements taken at 24 hours after chemical dosing in a 96-well plate.BSK_KF3CT_TIMP2 is an assay component measured in the BSK_KF3CT assay. It measures TIMP-2 antibody related to regulation of gene expression using ELISA technology.Data from the assay component BSK_KF3CT_TIMP2 was analyzed into 1 assay endpoint. This assay endpoint, BSK_KF3CT_TIMP2, was analyzed with bidirectional fitting relative to DMSO as the negative control and baseline of activity. Using a type of binding reporter, gain or loss-of-signal activity can be used to understand changes in the signaling as they relate to the gene TIMP2. Furthermore, this assay endpoint can be referred to as a primary readout, because this assay has produced multiple assay endpoints where this one serves a signaling function. To generalize the intended target to other relatable targets, this assay endpoint is annotated to the protease inhibitor intended target family, where the subfamily is metalloproteinase inhibitor.
The levels of cell surface (or secreted, indicated by the prefix "s") biomarker endpoints were measured by ELISA. Overt cytotoxicity to cells in confluent adherent cultures (all systems other than the BT system) was assessed by measuring total protein levels using sulforhodamine B (SRB) staining in parallel cultures at the time of biomarker measurements, indicated as SRB endpoints. For proliferation assays for adherent cell types, individual cell types are cultured at sub-confluence and relative cell numbers quantified by SRB staining at time points optimized for each system (48 h: 3C and CASM3C systems; 72 h: BT and HDF3CGF systems; 96 h: SAg system). SRB was performed by staining cells with 0.1% SRB after fixation with 10% TCA and reading wells at 560 nm.Viability and proliferation of PBMC (T cells) was quantified by Alamar Blue reduction for the SAg and BT systems. For PBMC viability (referred to as PBMC Cytotoxicity within the assay endpoint names), cells were plated (75,000/well in a 96-well plate) and then chemical samples added for 1 h before addition of activators, SEB and TSST-1 (20 ng/mL final concentration each). Cells were incubated for 90 h. Then, Alamar Blue (20 uL/well) (Invitrogen, Cat DAL1100) was added for 6 h, and the plates were read with a fluorescence microplate reader at 546/580 nm (excitation/emission). For PBMC proliferation, cells were plated and activated as above but incubated for only 16 h prior to addition of Alamar Blue. Plates were read after 6 h.

Row | SMILES | outcome | AC50
1 | COP(=O)(CCC(=O)NCO)OC | inactive | 
2 | O=C(O)C(F)(F)C(F)(F)C(=O)O | inactive | 
3 | Nc1cc2c3c(c1)C(c1ccccc1)=N[C@@H](NC(=O)c1cccnc1)C(=O)N3CC2 | inactive | 
4 | CCCCN(CCCC)N=O | inactive | 
5 | CC(C)Nc1ccc(Nc2ccccc2)cc1 |  | 28.9 µM (active)
6 | c1ccc2c(c1)Nc1ccccc1S2 |  | 27.3 µM (active)
7 | NC(=O)C(F)(F)C(F)(F)F | inactive | 
8 | COCCOCCO |  | 0.148 µM (active)
9 | CCOS(=O)(=O)OCC | inactive | 
10 | O=[N+]([O-])c1ccc(Cl)c(Cl)c1 | inactive | 
11 | CC(Cl)CN(C)C (stereo not given) | inactive | 
12 | CSC(C)(C)C=NO | inactive | 
13 | Nc1ccc([N+](=O)[O-])cc1Cl | inactive | 
14 | CN(C)C(=O)Cl | inactive | 
15 | O=P1(N(CCCl)CCCl)NCCCO1 (stereo not given) | inactive | 
16 | ClC(Cl)c1ccccc1 | inactive | 
17 | CCOP(=S)(S)OCC | inactive | 
18 | c1cc2c3c(cccc3c1)CC2 | inactive | 
19 | Cc1ccc(O)cc1C | inactive | 
20 | O=P(Oc1ccccc1)(Oc1ccccc1)Oc1ccccc1 | inactive | 

Row | SMILES | outcome | AC50
21 | CCNc1nc(Cl)nc(NC(C)(C)C)n1 | inactive | 
22 | CCOc1ccc(C(C)(C)COCc2cccc(Oc3ccccc3)c2)cc1 | inactive | 
23 | c1nc[nH]n1 | inactive | 
24 | CC(Cl)(Cl)C(=O)O | inactive | 
25 | C=CC(=O)OCC(F)(F)C(F)F | inactive | 
26 | N#Cc1cc([N+](=O)[O-])ccc1N | inactive | 
27 | CCCCC(CC)COP(=O)(Oc1ccccc1)Oc1ccccc1 (stereo not given) |  | 6.54 µM (active)
28 | CCN(CC)c1ccccc1 | inactive | 
29 | Nc1ccc2ccccc2c1 | inactive | 
30 | c1ccc(OP(Oc2ccccc2)Oc2ccccc2)cc1 | inactive | 
31 | CCCCCCCc1ccc(O)cc1 |  | 32.2 µM (active)
32 | O=C(O)C(F)(F)OC(F)(F)C(F)(F)OC(F)(F)C(=O)O | inactive | 
33 | CC(C)(C)c1ccc(O)cc1 | inactive | 
34 | CC(C)(C)OOC(C)(C)C | inactive | 
35 | O=c1ssc(Cl)c1Cl |  | 2.71 µM (active)
36 | COP(=O)(O)OC | inactive | 
37 | CCCCN(CCCC)SN(C)C(=O)Oc1cccc2c1OC(C)(C)C2 | inactive | 
38 | Cc1ccc2c(c1N)C(=O)c1ccccc1C2=O |  | 6.86 µM (active)
39 | c1ccc2c(c1)sc1ccccc12 | inactive | 
40 | CCCCOCCOP(=O)(OCCOCCCC)OCCOCCCC | inactive | 
